# PubChem BioAssay (NCATS)
# Records with an inconclusive call do not appear. A call without a number means that no potency is given here. The source made the active and inactive calls. The call rests on the fitted dose curve; in most records, active means well fitted cell-killing curve with a large enough effect; inconclusive means small, poorly fitted or top-dose-only effect, or effect the other way; inactive means flat fitted curve, though single readings scatter.
# System: PA-1
# Test: Primary qHTS to identify gynecologic anti-cancer compounds using libraries of approved drugs and bioactive compounds (AID 1345084); further: nearly all actives have a fitted effect of over 55% in size
# Conditions: Gynecologic cancer cell panel viability, ATPlite luminescence, 48 h; series mostly up to 57.5 µM
# Summary of the method: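 Five-point cytotoxicity, 48 h drug exposure at 37 C, 5% CO2, on cells seeded 16 h beforehand. ATP content read by ATPlite luminescence.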
row,Structure (SMILES),Potency
1,Cc1cn(C[C@H](N)C(=O)O)c(=O)n(Cc2cc(-c3ccccc3)sc2C(=O)O)c1=O,inactive
2,CCc1c(C(=O)C(N)=O)c2c(OCC(=O)OC)cccc2n1Cc1ccccc1,inactive
3,N#CC(OC1OC(COC2OC(CO)C(O)C(O)C2O)C(O)C(O)C1O)c1ccccc1 (configuration not stated),inactive
4,CC(=O)OC1CC(O)C2(C)C(CC(OC(C)=O)C3(C)C2CCC2(C)C(c4ccoc4)C(=O)C4OC423)C1(C)C (configuration not stated),inactive
5,CCC(C)(OC(C)=O)C(=O)O[C@H]1[C@H](OC(C)=O)C[C@@H]2[C@@](C)([C@@H]3C[C@H]4C=CO[C@H]4O3)[C@H](C)C[C@H](OC(C)=O)[C@@]2(COC(C)=O)[C@@]12CO2 (some centres not stated),inactive
6,C[C@@H]1C(=O)O[C@H]2[C@H](O)[C@@]34[C@@H]5OC(=O)[C@@]3(O[C@@H]3OC(=O)[C@@H](O)[C@@]34[C@H](C(C)(C)C)[C@H]5O)[C@@]12O,inactive
7,C[C@@]12C[C@@H](c3ccoc3)OC(=O)C1CC[C@]1(C)[C@H]2[C@H]2C=C[C@]1(O)C(=O)O2 (some centres not stated),inactive
